# Source: the supplement of paper PMC6555819
# System: PPARg DBDmut:RXRa IVT, anti-PPARg (DBD mutation: PPARg1 K132A/R137A, NR concentration 270 nM, RXRa partner concentration 90 nM)
# Assay: PBM binding z-score (relative to random genomic background probes); higher = stronger binding; sequences stand for … in GC…GCGATTGACAGCGTAGAATGAAGG
# In short: (§1)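 Probes were double-stranded and carried 34-nt variable regions with direct-repeat seeds, single-nucleotide variants, half-site ablations and random human genomic background sequences, printed on custom Agilent 4×180K protein-binding microarrays. Arrays were incubated 1 h with ligand-free nuclear receptor dimers in PBS pH 7.4, 2% milk, 0.02% Triton X-100, 1 mM DTT, 0.2 mg/mL BSA and 0.4 mg/ml salmon testes DNA. Antibodies against each partner (one per run) detected binding, and scanned fluorescence was regression-normalized. Binding z-scores use the random background probes as reference.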
row,Sequence,PBM binding z-score
1,CAAACTAGCTCAAAGGTCAAAGTCGAGCCAACCA,0.599
2,GGAACGAGGGCAAGTCGATAGCAGAGTTTGATGG,-0.206
3,CAGCGTAGGTCAGGGCCAGTATAGGAGGAACGTT,-0.58
4,TATTGTAGATCAACAGGAGGTTAAGAAAGATCGA,1.31
5,CAGCCTAGGTCAGGGCCAATATAGGAGGAACGTT,-0.288
6,CTCGAAAAGTCGTGCTCAGGTGAGTATACCAAAC,0.0169
7,GCGATTGGGGCAAAGCAGGTTACCATAAGGTTGG,-0.0926
8,TCGTGTAGATCAACAGGAGGTTAAGAAAGATCGA,0.363
9,CCTATTAGTTTACCATAAGGGCAACCGAAGCTCG,0.256
10,GCTAGTCGGTCAGTAAAAGGTCACACACCGGTCG,0.159
11,TCTATTAGTTGAACGGCAACCGACGAGTCCGTTT,0.259
12,ATCTCTAAGTAACAAGTTCAGTGAAAGAGAGGAC,0.885
13,GCTAGTTGGTCAGTAAAAGGTCCCACACCGGTCG,-0.0613
14,TCATATAGGTAAACGGTGAAAGTCGGTGTGGTAA,1.61
15,ACTAGTTGGTCAGCTGAGGTCACATACAATTCGG,0.89
16,CGTCCAAGGTCATAGGAGGTCAGTGAGGACAGAT,1.02
17,TCATATAGGTAAATGCTAGGTGAAAGTGCGATCT,0.822
18,TCCAGTAGGTTAGGGGCATTCAGAATGGCGTCGA,-0.472
19,CTCGAAAGGTCGTGCTCAGGTGAGTAGACCAAAC,1.76
20,CCTAGTAGGTCAGGAGGTCACACACCGGATATGA,1.73

row,Sequence,PBM binding z-score
1,CAAACTAGGTCACGAAAGTTCAAAGTCGAATGAC,2.45
2,TCTTGTAGATCAAGGGTTAAGAAAGCCGAAGCCT,0.632
3,TTACCAAGATGAGCTGAGGTCGTTGATCCAACTC,-0.000343
4,CCTTACGGGTCAAGGTTATAGCGCGGGTGGTACG,-0.278
5,TAGTCTAGGTCATGGGCCAGTATACCACGCGAAC,3.12
6,ATCTCTAGGTAAAAGTTCAGTCAATCCCGAGGAT,1.46
7,AGTCAAAGTTCACTAGGGAACGTAAGATTCAGCT,0.753
8,CGTCCAAGGTCATAGAAGGTCAGTGAAGACAGAT,0.653
9,CCAGACAGGTGACAGGTAACTCAGTCTGGTACGC,-0.216
10,CTCGAAAGGTCGTGCTCACGTGAGTATACCAAAC,0.551
11,TTACCAAGGTGAGCAGAGGTCGTTGATCCAACTC,-0.426
12,ATGTCTAGGTAAAGTTCAGTGAAAGATCGATAGA,1.14
13,CCGACTGGGGCACAAAGGTTACCATACCATCCGG,-0.0878
14,TATACAGGGTCAAAGGCCAGCGTACGAATGTCGA,2.29
15,CCTACTGGGCAATTCAGAGGTCATTGATCATATG,0.00726
16,ACTATTAGTTGACTTGGGGCAACCGATACGACGC,1.18
17,CCGACTTGGGCAGAAAGGTTACCATACCATCCGG,-0.764
18,GCTAGCACGCCATTTGGGTCACTCAATGACGGGC,-1.77
19,TCGAGTAGGTTAGGGGCATTCAAAATGGCGTCGA,-0.544
20,CCTCGGAGGACAGAAGGTCAGAGCCGTCCGCTTT,-1.85

# System: PPARg DBDmut IVT, anti-PPARg (DBD mutation: PPARg1 K132A/R137A, NR concentration 270 nM)
# Assay: as above
# In short: as §1
row,Sequence,PBM binding z-score
1,CAAACTAGCTCAAAGGTCAAAGTCGAGCCAACCA,0.63
2,GGAACGAGGGCAAGTCGATAGCAGAGTTTGATGG,-0.527
3,CAGCGTAGGTCAGGGCCAGTATAGGAGGAACGTT,-1.66
4,TATTGTAGATCAACAGGAGGTTAAGAAAGATCGA,1.13
5,CAGCCTAGGTCAGGGCCAATATAGGAGGAACGTT,-1.23
6,CTCGAAAAGTCGTGCTCAGGTGAGTATACCAAAC,0.325
7,GCGATTGGGGCAAAGCAGGTTACCATAAGGTTGG,-0.514
8,TCGTGTAGATCAACAGGAGGTTAAGAAAGATCGA,-0.42
9,CCTATTAGTTTACCATAAGGGCAACCGAAGCTCG,1.25
10,GCTAGTCGGTCAGTAAAAGGTCACACACCGGTCG,0.0206
11,TCTATTAGTTGAACGGCAACCGACGAGTCCGTTT,0.73
12,ATCTCTAAGTAACAAGTTCAGTGAAAGAGAGGAC,0.883
13,GCTAGTTGGTCAGTAAAAGGTCCCACACCGGTCG,-0.438
14,TCATATAGGTAAACGGTGAAAGTCGGTGTGGTAA,0.702
15,ACTAGTTGGTCAGCTGAGGTCACATACAATTCGG,0.482
16,CGTCCAAGGTCATAGGAGGTCAGTGAGGACAGAT,0.649
17,TCATATAGGTAAATGCTAGGTGAAAGTGCGATCT,0.878
18,TCCAGTAGGTTAGGGGCATTCAGAATGGCGTCGA,0.307
19,CTCGAAAGGTCGTGCTCAGGTGAGTAGACCAAAC,0.659
20,CCTAGTAGGTCAGGAGGTCACACACCGGATATGA,1.02

row,Sequence,PBM binding z-score
1,CAAACTAGGTCACGAAAGTTCAAAGTCGAATGAC,4.02
2,TCTTGTAGATCAAGGGTTAAGAAAGCCGAAGCCT,-0.0594
3,TTACCAAGATGAGCTGAGGTCGTTGATCCAACTC,-0.456
4,CCTTACGGGTCAAGGTTATAGCGCGGGTGGTACG,0.175
5,TAGTCTAGGTCATGGGCCAGTATACCACGCGAAC,2.31
6,ATCTCTAGGTAAAAGTTCAGTCAATCCCGAGGAT,1.49
7,AGTCAAAGTTCACTAGGGAACGTAAGATTCAGCT,0.755
8,CGTCCAAGGTCATAGAAGGTCAGTGAAGACAGAT,0.867
9,CCAGACAGGTGACAGGTAACTCAGTCTGGTACGC,-0.746
10,CTCGAAAGGTCGTGCTCACGTGAGTATACCAAAC,0.796
11,TTACCAAGGTGAGCAGAGGTCGTTGATCCAACTC,-0.173
12,ATGTCTAGGTAAAGTTCAGTGAAAGATCGATAGA,1.13
13,CCGACTGGGGCACAAAGGTTACCATACCATCCGG,-1.02
14,TATACAGGGTCAAAGGCCAGCGTACGAATGTCGA,0.981
15,CCTACTGGGCAATTCAGAGGTCATTGATCATATG,-0.498
16,ACTATTAGTTGACTTGGGGCAACCGATACGACGC,1.45
17,CCGACTTGGGCAGAAAGGTTACCATACCATCCGG,-1.15
18,GCTAGCACGCCATTTGGGTCACTCAATGACGGGC,-1.29
19,TCGAGTAGGTTAGGGGCATTCAAAATGGCGTCGA,-0.184
20,CCTCGGAGGACAGAAGGTCAGAGCCGTCCGCTTT,-1.98
